Results taken from PubChem BioAssay (NCI).
This is part of a sample that, as a whole, favours compounds with a hit. Of some 79,000 tested, about 15% had one in any assay. Rule as the data show it: active = growth inhibition above about 70%; inactive = the rest.

Assays:
[1] = NCI Yeast Anticancer Drug Screen. Data for the rad50 strain (AID 155);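 also: 0% = growth of vehicle-only cultures of the same strain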; conditions: S. cerevisiae rad50 strain growth inhibition; at 50.0 µM; hits give high values
In short: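 Yeast carrying a defined DNA repair defect were exposed to test compounds, and growth was compared with vehicle-treated controls to give percent inhibition.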

[2] = NCI Yeast Anticancer Drug Screen. Data for the mec2-1 strain (AID 157); conditions: S. cerevisiae mec2-1 strain, at 50.0 µM, hits give high values
In short: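 Mutant yeast (mec2-1) grown with compound; growth inhibition relative to vehicle control reported.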

[3] = NCI Yeast Anticancer Drug Screen. Data for the sgs1 mgt1 strain (AID 161);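 also: 0% = growth of cultures given vehicle only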; conditions: S. cerevisiae sgs1 mgt1 strain, at 50.0 µM, hits give high values
In short: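 Growth of a repair-deficient yeast mutant was monitored after compound treatment and expressed as inhibition relative to vehicle-treated cultures.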

[4] = NCI Yeast Anticancer Drug Screen. Data for the cln2 rad14 strain (AID 165);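 also: 0% = growth equal to vehicle treated cultures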; conditions: S. cerevisiae cln2 rad14 strain, at 50.0 µM, hits give high values
In short: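 Readout is yeast growth inhibition versus vehicle-treated controls, using a strain with cln2 and rad14 alterations exposed to compound.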

[5] = NCI Yeast Anticancer Drug Screen. Data for the bub3 strain (AID 167); conditions: S. cerevisiae bub3 mutant strain, at 50.0 µM, hits give high values
In short: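 Compounds were applied to a genetically altered yeast strain carrying a cell-cycle control defect. Growth inhibition was scored against vehicle-treated controls.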

[6] = NCI Yeast Anticancer Drug Screen. Data for the mlh1 rad18 strain (AID 175); conditions: S. cerevisiae mlh1 rad18 strain growth inhibition; at 50.0 µM; hits give high values
In short: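 Genetically defined yeast (DNA repair-deficient) exposed to compounds; growth inhibition determined relative to vehicle.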

Measured: growth inhibition

O=C(O)c1c2c(cc3c(=O)c4ccccc4[nH]c13)CCCC2
inactive: [1] -5.65% | [2] -16.4% | [3] 18.7% | [4] 7.25% | [5] -15.7% | [6] 5.2%

Cc1nc2cc(N)c(Cl)cc2[nH]1
inactive: [1] -6.5% | [2] 14.8% | [3] 9.95% | [4] -7.15% | [5] 10.5% | [6] -0.6%

Cc1ccc(C(=O)C2=CN=C3C(=O)N(c4ccccc4)N(C)C3(C)C2=N)cc1 (stereo unspecified)
inactive: [1] -4.65% | [2] 36.7% | [3] 11.2% | [4] 1.1% | [5] 4.9% | [6] 36.1%

Cn1c2ccccc2c(=S)c2c(O)cc3c(c21)C=CC(C)(C)O3
inactive: [1] 28.8% | [2] 6.3% | [3] -0.7% | [4] 22.9% | [5] 9.85% | [6] 21.6%

CC(=O)[C@H]1CC[C@H]2[C@@H]3CC=C4N(CCO)C(=O)CC[C@]4(C)[C@H]3CC[C@]12C
inactive: [1] -18.9% | [2] -1.4% | [3] 14.8% | [4] -28.1% | [5] 25.9% | [6] 13.3%

C[N+](C)(C)C12CCCC1S(=O)(=O)C2 (stereo unspecified)
inactive: [1] 4.95% | [2] 4.25% | [3] 9.3% | [4] -7.5% | [5] -7.45% | [6] 16.6%

CSCCC(NC(=O)c1cnc2ccccc2n1)C(=O)O (stereo unspecified)
inactive: [1] -4.55% | [2] 2.6% | [3] 11.2% | [4] 5.55% | [5] 14.7% | [6] -17.1%

Cc1cc(C(=O)N/N=C/c2cc(Cl)cc(Cl)c2O)c2cc(Br)ccc2n1
inactive: [1] 61.5% | [2] 25.4% | [3] 54% | [4] 15.9% | [5] -0.2% | [6] 45%

C1CCC(N=C2N(C3CCCCC3)C(=NC3CCCCC3)N2C2CCCCC2)CC1
inactive: [1] 4.7% | [2] -28.3% | [3] -7.2% | [4] -19.6% | [5] -20.6% | [6] -4.35%

CCOC(=O)C(Cc1ccccc1Cl)(Cc1ccccc1Cl)c1ccccc1
inactive: [1] 7.15% | [2] -17.1% | [3] -10.5% | [4] -79.5% | [5] -4.95% | [6] 1.3%

OCC(O)C(O)C(O)C(O)CNC(CO)(CO)CO (stereo unspecified)
inactive: [1] 9.9% | [2] 13.3% | [3] 18.6% | [4] -1.45% | [5] 16.6% | [6] 27.5%

CCOc1c(OC)cc(-c2nc3n(n2)C(=O)C(CC)S3)cc1OC (stereo unspecified)
inactive: [1] -15.6% | [2] -17.4% | [3] -41.3% | [4] -4.85% | [5] -3.65% | [6] -4.2%

Cc1cccc[n+]1CC(=O)c1ccc(Cl)cc1
inactive: [1] -8.05% | [2] 3.25% | [3] 1.05% | [4] -44.8% | [5] -4% | [6] 3.65%

S=C(S)N(Cc1ccccc1)Cc1ccccc1
inactive: [1] 33.4% | [2] -3% | [3] 27.2% | [4] -0.7% | [5] 6.6% | [6] 36.5%

CC1CCCCCN1CCC(=O)c1ccccc1 (stereo unspecified)
inactive: [1] 17.9% | [2] 25.1% | [3] 17.9% | [4] 19.2% | [5] 32.6% | [6] 8.65%

CC(CC[C@@H](O)C(C)(C)O)C1[C@@H](O)CC2(C)C3CC(O)C4C(C)(C)[C@@H](OC5OC(CO)C(O)C(O)C5O)CC[C@@]45C[C@@]35CC[C@]12C (stereo partly specified)
inactive: [1] -14.9% | [2] 2.65% | [3] 0.15% | [4] -30.2% | [5] -5.9% | [6] -28.1%

CN(C(=O)CCC1OCCO1)c1cc([N+](=O)[O-])ccc1OCc1ccccc1
inactive: [1] 22.1% | [2] -1.05% | [3] 1.5% | [4] 9.8% | [5] 2% | [6] 15.2%

NCCCNC1CCCCC1
inactive: [1] 8.8% | [2] -27.9% | [3] 2.55% | [4] -0.45% | [5] 1.7% | [6] 12.8%

CCOC(=O)c1ccccc1Nc1c(C(=O)OCC)cnc2cc3c(cc12)OCO3
inactive: [1] -13.8% | [2] 3.95% | [3] -9.85% | [4] 2.85% | [5] -0.25% | [6] -7.8%

O=C(O)/C=C\C(=O)Nc1ccc(C(=O)NCC(=O)O)cc1
inactive: [1] -22.9% | [2] -4.8% | [3] -0.85% | [4] -20.8% | [5] -11.8% | [6] -7.05%

O=c1[nH][nH]c(=O)c2c1nc(SCc1ccc(Br)cc1)n2Cc1ccccc1
inactive: [1] 16.9% | [2] 0.3% | [3] -7.95% | [4] 1.85% | [5] -2.35% | [6] 3.8%

On1ccc(N2CCOCC2)cc1=NC1CCCCC1
inactive: [1] 25.9% | [2] 14.9% | [3] 14.5% | [4] 17.6% | [5] 3.7% | [6] 25.7%

CN(C)C(=O)Sc1ccc([N+](=O)[O-])cc1Cl
inactive: [1] 15.4% | [2] 4.6% | [3] 5.7% | [4] 14.6% | [5] -4.3% | [6] 16.8%

CCCCCCCCCCC(CO)CCCCCCCC (stereo unspecified)
inactive: [1] -14.8% | [2] 8.85% | [3] 5.85% | [4] -1.55% | [5] -9.45% | [6] 4%

C[N+](C)(CCCn1ccnc1[N+](=O)[O-])CCCn1ccnc1[N+](=O)[O-]
inactive: [1] -15.3% | [2] -6% | [3] 14.8% | [4] 3.55% | [5] -14.8% | [6] 4.8%

CCN(CC)CC(=O)Nc1c(C(N)=O)nnn1Cc1cc(Cl)c(C(=O)c2ccc(Cl)cc2)c(Cl)c1
inactive: [1] 41.8% | [2] -14.5% | [3] 5.15% | [4] 7.95% | [5] 15.9% | [6] -36.1%

CC(C)(C)C(=O)C(=O)O
inactive: [1] 19.9% | [2] -13.2% | [3] -3.7% | [4] 1.15% | [5] -8.5% | [6] 14.6%

c1ccc(C2=NN(c3ccccc3)C3C4CCC(C4)C23)cc1 (stereo unspecified)
inactive: [1] -5.6% | [2] 8.15% | [3] -6.2% | [4] -49% | [5] 13.8% | [6] 12.1%

Cc1ccc(S(=O)(=O)N/N=C(/c2ccccc2)c2ccsc2C)cc1
inactive: [1] 6.7% | [2] 37.3% | [3] 37% | [4] 24.2% | [5] 41.3% | [6] 53.4%

Cc1cc2c(=O)[nH]c(=S)[nH]c2cn1
inactive: [1] 8% | [2] 7% | [3] -11.4% | [4] -0.35% | [5] 6.8% | [6] -3.6%

CC(C)(C)C1=CC(=C2C(=O)C(=O)c3ccccc3C2=O)C=C(C(C)(C)C)C1=O
inactive: [1] -3.2% | [2] -22.2% | [3] -12.7% | [4] 6.85% | [5] 22.4% | [6] -21.5%

CN(C)CCNc1ccc(CO)c2sc3ccc(O)cc3c(=O)c12
inactive: [1] 11.4% | [2] -3.65% | [3] 12.1% | [4] -32% | [5] 12.2% | [6] -9.25%

COC(=O)NC(=Nc1ccc(Oc2ccccc2)cc1NC=O)NC(=O)OC
inactive: [1] 0.15% | [2] -14.8% | [3] -13.6% | [4] 25.4% | [5] 15.9% | [6] 11.5%

CN(C)C1=CC(=O)NC(c2ccccc2)C1 (stereo unspecified)
inactive: [1] -10.6% | [2] -17.4% | [3] -10.6% | [4] -14.2% | [5] -3.45% | [6] -11.6%

CCOC(=O)/C=C\[C@H]1OC(C)(C)O[C@H]1[C@H](O)[C@H]1COC(C)(C)O1
inactive: [1] -22.3% | [2] -14.1% | [3] -15.4% | [4] 38% | [5] -11.8% | [6] -9.6%

NNC(=O)C(=O)N/N=C1\CCC(=O)CC1C(=O)CCC(=O)Nc1ccc(Cl)cc1 (stereo unspecified)
inactive: [1] 10.3% | [2] 1.05% | [3] -16.6% | [4] -9.35% | [5] -0.8% | [6] -17.5%

COc1cc(C(C#N)NNC(=O)Cc2ccccc2)cc(OC)c1OC (stereo unspecified)
inactive: [1] -18.9% | [2] -54.1% | [3] -53.9% | [4] 18.5% | [5] -45.8% | [6] -49.8%

CCOc1cc(/C=N\NC(=S)N/N=C/c2ccc(O)c(OCC)c2)ccc1O
inactive: [1] -15.2% | [2] -0.75% | [3] -4.35% | [4] 1.55% | [5] -6.65% | [6] 29.9%

CCCCCCCCCCCCCCCCOP(=O)(O)OP(=O)(O)OCC1OC(n2ccc(N)nc2=O)CC1O (stereo unspecified)
inactive: [1] -10.2% | [2] -3.9% | [3] 8.7% | [4] -17.8% | [5] 20.6% | [6] 12.7%

NNC(=O)C1=NN(c2ccccc2)C(=O)C1
inactive: [1] 39.3% | [2] 12.8% | [3] 33.6% | [4] -12.9% | [5] 36.8% | [6] 42.1%

CC1(c2ccc(Cl)cc2)NC(=O)N(CC(=O)Nc2ccccc2)C1=O (stereo unspecified)
inactive: [1] 7.1% | [2] 13.9% | [3] 2.65% | [4] -7.95% | [5] -12.1% | [6] 14.2%
